Measurements reported in PubChem BioAssay (NCI).
The panel holds about 79,000 compounds, 15% with a hit somewhere; the sample as a whole holds those more often. Rule as the data show it: active = growth inhibition above about 70%; inactive = the rest.

Key:
[1] = NCI Yeast Anticancer Drug Screen. Data for the rad50 strain (AID 155);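 also: 0% = growth of vehicle-only cultures of the same strain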; conditions: S. cerevisiae rad50 strain growth inhibition; at 50.0 µM; active compounds read high
Outline: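 Vehicle-treated cultures provide the reference for the growth inhibition reported for compound-exposed, repair-deficient yeast.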

[2] = NCI Yeast Anticancer Drug Screen. Data for the mec2-1 strain (AID 157); conditions: S. cerevisiae mec2-1 strain, at 50.0 µM, active compounds read high
Outline: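 Yeast mec2-1 mutant treated with compound. Readout: growth inhibition vs vehicle controls.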

[3] = NCI Yeast Anticancer Drug Screen. Data for the sgs1 mgt1 strain (AID 161);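 also: 0% = growth of cultures given vehicle only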; conditions: S. cerevisiae sgs1 mgt1 strain, at 50.0 µM, active compounds read high
Outline: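 Genetically altered yeast, compound exposure, growth inhibition relative to vehicle.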

[4] = NCI Yeast Anticancer Drug Screen. Data for the cln2 rad14 strain (AID 165);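 also: 0% = growth equal to vehicle treated cultures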; conditions: S. cerevisiae cln2 rad14 strain, at 50.0 µM, active compounds read high
Outline: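 cln2 rad14 yeast strain; compound exposure; growth inhibition read vs vehicle controls.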

[5] = NCI Yeast Anticancer Drug Screen. Data for the bub3 strain (AID 167); conditions: S. cerevisiae bub3 mutant strain, at 50.0 µM, active compounds read high
Outline: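 Mutant yeast screening strain plus compound; vehicle-treated cultures serve as the 0% inhibition reference.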

[6] = NCI Yeast Anticancer Drug Screen. Data for the mlh1 rad18 strain (AID 175); conditions: S. cerevisiae mlh1 rad18 strain growth inhibition; at 50.0 µM; active compounds read high
Outline: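 Yeast w/ defined DNA-repair lesions; compound exposure; growth vs vehicle controls → % inhibition.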

Measured: growth inhibition

Cc1[nH]c(=O)n2c(C)nnc2c1C(=O)O
inactive: [1] -5.3% | [2] -4.15% | [3] 1.95% | [4] -10.2% | [5] -2.7% | [6] -1.55%

CN(C)CC(O)CO (stereo not drawn)
inactive: [1] 38.5% | [2] -4% | [3] -6.5% | [4] -45.1% | [5] 21.7% | [6] 22%

ClC(Cl)(Cl)C(N1CCN(c2ccccc2)CC1)N1CCN(c2ccccc2)CC1
inactive: [1] 8.95% | [2] -34% | [3] -29.4% | [4] -38.5% | [5] -25.9% | [6] -17.6%

COCC1OCCN1C (stereo not drawn)
inactive: [1] 12.7% | [2] 7.75% | [3] -10% | [4] 17.4% | [5] 5.65% | [6] -32.1%

CC(C)=CC1C(C(=O)O)C1(C)C (stereo not drawn)
inactive: [1] 5.55% | [2] -13.2% | [3] 3.35% | [4] -2.95% | [5] 8.4% | [6] 10.2%

Cc1nc(C)c(N2CCN(Cc3ccccc3)CC2)c(=O)[nH]1
inactive: [1] 8.65% | [2] 2.5% | [3] -45.1% | [4] 13% | [5] 17.4% | [6] -52.9%

CS(=O)(=O)Nc1cccc(C(=O)O)c1
inactive: [1] 28.6% | [2] -0.05% | [3] 14.8% | [4] -2.85% | [5] -28.9% | [6] -23%

CN(C)CCCNC(=O)CCNC(=O)c1cc(NC(=O)c2cc(NC(=O)c3cc(NC(=O)c4nc(NC(=O)CCCNC(=O)c5cc(NC(=O)c6cc(NC(=O)c7cc(NC(=O)c8nccn8C)cn7C)cn6C)cn5C)cn4C)cn3C)cn2C)cn1C
inactive: [1] -17.3% | [2] -31.9% | [3] 23.1% | [4] 28.8% | [5] 15.3% | [6] -46.4%

CC(C)CCc1ccc2ccc3cccc4ccc1c2c34
inactive: [1] -17.6% | [2] 3.55% | [3] -1.15% | [4] -26.3% | [5] -0.85% | [6] -8.1%

CCCCCC(=O)C(CCCC)C(=O)OCC (stereo not drawn)
inactive: [1] -6.15% | [2] -0.1% | [3] -25.2% | [4] 2.6% | [5] -12% | [6] -33.5%

COC(=O)C1CCC(C)(C(=O)OC)C1(C)C (stereo not drawn)
inactive: [1] 0% | [2] -15.2% | [3] -11.9% | [4] -1.3% | [5] -12.4% | [6] -3.75%

CC(=O)Oc1cc(C)c(OC(C)=O)c(C)c1C
inactive: [1] -12.8% | [2] -27.4% | [3] -2.15% | [4] -9.3% | [5] 10.3% | [6] 6.3%

CC[N+](C)(CC)CCOC(C)=O
inactive: [1] 8.55% | [2] -12.1% | [3] -5.95% | [4] 11.2% | [5] -6.5% | [6] 8.3%

CCOC(=O)C1CCC(=O)C(CC)=C1C (stereo not drawn)
inactive: [1] -6.8% | [2] -40.3% | [3] 8.5% | [4] -1.85% | [5] -6.5% | [6] -6.5%

Cc1cc(Cl)nc2ccc([N+](=O)[O-])cc12
inactive: [1] 5.35% | [2] 6.3% | [3] -5.35% | [4] -18.1% | [5] 14.2% | [6] 5.5%

O=C1c2ccccc2CN1c1ccccc1
inactive: [1] -23% | [2] -25.6% | [3] -3.25% | [4] 6.45% | [5] -7.5% | [6] -2.7%

COC1C(OC(N)=O)C(O)C(Oc2ccc3c(O)c(NC(=O)c4ccc(O)c(CC=C(C)C)c4)c(=O)oc3c2C)OC1(C)C (stereo not drawn)
inactive: [1] 7.2% | [2] -23.4% | [3] 1.7% | [4] -6.1% | [5] 9.1% | [6] 26.4%

NC(=O)Nc1ccc2[nH]c(=O)c3ccccc3c2c1
inactive: [1] 7.4% | [2] -3.35% | [3] 17.2% | [4] 0.6% | [5] -7.15% | [6] 1.45%

CCCCCCCCCCCCCCCCCCNC(=O)NCc1ccncc1
inactive: [1] -13.3% | [2] 1.8% | [3] -11.3% | [4] -4.3% | [5] -0.35% | [6] 9.3%

CC(C)(C)CC(=O)Nc1ccccc1
inactive: [1] 28.9% | [2] -4.15% | [3] -17.1% | [4] 13.7% | [5] -8.9% | [6] 9.25%

CC(=O)/C(N=Nc1ccc(S(=O)(=O)c2ccc(N=N/C(C(C)=O)=C(/C)O)cc2)cc1)=C(\C)O
inactive: [1] -27.2% | [2] -20.4% | [3] -9.8% | [4] 0.15% | [5] -20.6% | [6] -14.9%

CCOc1c2c(nn(C)c1=O)Oc1ccccc1N2CCCN1CCOCC1
inactive: [1] -27.6% | [2] -0.25% | [3] -18.1% | [4] 2.3% | [5] 3.95% | [6] -4.6%

O=C(CC1(O)C(=O)Nc2ccc(Br)cc21)c1ccc(Cl)cc1Cl (stereo not drawn)
inactive: [1] 44.9% | [2] 36.7% | [3] 69% | [4] 37% | [5] 48.2% | [6] 33.9%

COc1cc2c(-c3cc(OC)c(OC)c(OC)c3)cc(C)[n+](C)c2cc1OC
inactive: [1] 6.25% | [2] -9.2% | [3] -2.3% | [4] -15% | [5] -13.3% | [6] 1.8%

N=c1sc2ccccc2n1CC(=O)O
inactive: [1] 2.2% | [2] -16.5% | [3] -13.3% | [4] -22.6% | [5] 3.85% | [6] -41.2%

CCOCC/C(=N\Nc1ccc([N+](=O)[O-])cc1[N+](=O)[O-])c1ccccc1
inactive: [1] 19.8% | [2] 5.85% | [3] 11.2% | [4] 19.6% | [5] 30% | [6] 9.55%

CCOC(=O)C1CN(CCCN2CC(C(=O)OCC)C(=O)C2=O)C(=O)C1=O (stereo not drawn)
inactive: [1] 9.9% | [2] 7.25% | [3] 3.5% | [4] 24.1% | [5] 9.95% | [6] -3.95%

CC1CC(=O)C(CC(=O)O)[C@H]1C(C(=O)C(=O)Nc1cc(Cl)ccc1Cl)[N+](=O)[O-] (stereo partly drawn)
inactive: [1] 1.45% | [2] -11.3% | [3] -10.1% | [4] 14.7% | [5] -13.3% | [6] -2%

COc1ccc(OC)c2cc(C3(C)SCCCS3)ccc12
inactive: [1] -9% | [2] 9.35% | [3] 19.2% | [4] 15.3% | [5] 13.2% | [6] -12.2%

CC(=O)OCC(COC(C)=O)C(C)=O
inactive: [1] -7.35% | [2] -5.75% | [3] -8.5% | [4] 21.6% | [5] 4.65% | [6] -22.6%

COc1ccc2c(c1)CCCN2
inactive: [1] -3.4% | [2] -23% | [3] -4.05% | [4] -20.1% | [5] -13.3% | [6] 3.65%

CCCc1ccc(N)cc1
inactive: [1] 3.25% | [2] -38.4% | [3] -9.1% | [4] -18.1% | [5] -24.4% | [6] -15.7%

CSC(=S)Nc1nc2ccc(Cl)cc2s1
inactive: [1] -1.45% | [2] 6.75% | [3] 15.3% | [4] 3.15% | [5] 17.7% | [6] 3.2%

O=c1[nH]c2ccccc2nc1/C=C(\O)c1ccc([N+](=O)[O-])cc1
inactive: [1] 1.55% | [2] -10.6% | [3] -21.6% | [4] 25.7% | [5] -22.4% | [6] 1.6%

C[C@]12CC[C@@H]3c4ccc(OP(=O)(O)O)cc4CC[C@H]3[C@@H]1CCC2=O
inactive: [1] -7% | [2] 4.9% | [3] -22.7% | [4] -23.9% | [5] -24.6% | [6] -14.1%

CN(C)CCN1CCCN(C)CC1
inactive: [1] -14.9% | [2] -13.8% | [3] -4.25% | [4] -17.2% | [5] -25.3% | [6] 5.4%

CN1C(=O)CNS1(=O)=O
inactive: [1] -1.45% | [2] 9.6% | [3] -4.35% | [4] -11.1% | [5] 4.6% | [6] 7.3%

CC(C)S(=O)(=O)C(C)C
inactive: [1] 5.1% | [2] 0.35% | [3] -8.65% | [4] 11.7% | [5] -13.6% | [6] -5.85%
